From PubChem
TWEAK Fn14 block: inhibitors of TWEAK-Fn14 signaling, primary screen, luciferase reporter cells, uHTS; TWEAK-stimulated Fn14 reporter cells, luciferase luminescence, 8 h; inhibition, % at 10 µM; hit rate 2% among 360,000; AID 1159606, 2016; in the data active = inhibition above about 50%
Shn3 inh set2: reduction of Shn3 3'UTR firefly luciferase signal, primary screen, Schnurri-3 inhibitor project, cell-based, Clone20 osteoblasts, set 2; inhibition, % at 12.5 µM; Clone20 osteoblast Shn3 3'UTR firefly luciferase, 24 h; AID 588674, 2011; hit rate 0.52% among 360,000;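 active = mean inhibition of at least 75% with every replicate also reaching 75%; inconclusive = mean inhibition at least 75% but some replicate below; inactive = mean inhibition below 75%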;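 note: 0% = median of neutral control wells and 100% = pilot-screen positive control compound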
MITF TRPM1 inh: inhibitors of MITF-dependent TRPM1 promoter reporter, primary screen, cell-based, SK-MEL-5, single point, luciferase; inhibition, % at 12.5 µM; SK-MEL-5 TRPM1 promoter luciferase, 24 h; AID 488899, 2010; hit rate 0.83% among 330,000;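 active = mean inhibition across replicates of 60% or more, whatever share of single replicates reaches that level; inconclusive = some that reach 60%, reason not given; inactive = mean inhibition across replicates below 60%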
TROY signal inh: inhibitors of TROY-driven NF-kB signaling, primary screen, Q293 LMP1-TROYcd cells, NF-kB luciferase, uHTS; Q293 LMP1-TROYcd NF-kB luciferase reporter, 4 h; inhibition, % at 10 µM; hit rate 0.98% among 360,000; AID 1347056, 2019;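 active = compounds whose plate-normalised and pattern-corrected inhibition of the luciferase reporter signal at the single screening dose is 50% or more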
Peg3 promoter: Peg3 promoter-driven luciferase inhibitors, primary screen, cell-based, HeLa, luciferase luminescence | HeLa PEG-Prom luciferase reporter, overnight | inhibition, % at 20 µM | hit rate 1.7% among 360,000 | AID 588405, 2011;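 active = inhibition of at least 50% at 20 µM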
EBV LMP1 NFkB: EBV LMP1-driven NF-kappaB luciferase reporter inhibitors, primary screen, cell-based, luminescence, single point | LMP1-induced NF-kappaB luciferase reporter cells | inhibition, % at 12.5 µM | hit rate 0.69% among 350,000 | AID 504558, 2011; in the data active = inhibition above about 41%; inconclusive = no clear call, values can overlap the other calls;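 note: 0% = neutral control wells and 100% = reference inhibitor control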
Numbers without * were called inactive; ? = inconclusive; · = no result given; ! = not confirmed by another sample. Only some compounds are listed: those with a hit (about 4.1% of all), similar ones and a draw of the others.

SMILES | TWEAK Fn14 block | Shn3 inh set2 | MITF TRPM1 inh | TROY signal inh | Peg3 promoter | EBV LMP1 NFkB
CCCc1ccc(-c2cc(C(=O)N/N=C/c3ccc([N+](=O)[O-])o3)c3ccccc3n2)cc1 | 32.5 | -10.3 | 50.6 | -19.6 | -121.3 | 58.5*
O=C1CSCc2nc3ccccc3n21 | 6.5 | -9.6 | 5.1 | -2.7 | -9.3 | -6.7
CN1C(=O)C2(NC(=O)c3ccccc3N2C)c2ccccc21 (stereo unspecified) | 13.0 | -5.2 | 4.3 | -5.8 | 7.8 | 1.9
COCCN1Cc2cccc(C(=O)Nc3ccc4c(c3)OCCO4)c2C1=O | 73.7* | 86.9* | -2.5 | 56.1* | -3.9 | 14.3
CCOC(=O)N1CCN(C(=O)c2ccc(Cn3c(=S)[nH]c4ccc(Br)cc4c3=O)cc2)CC1 | 57.0* | ? | 71.1* | 59.2* | 30.5 | 50.8*
O=C(Nc1ccccn1)c1ccc(C(=O)c2ccccc2)cc1 | 14.7 | -57.2 | -85.6 | -37.4 | -349.9 | -42.3
Cc1ccc(NC(=S)Nc2ccc(C(C)C)cc2)cc1S(=O)(=O)N1CCCCCC1 | 67.3* | 26.4 | 30.9 | 16.8 | 19.0 | 13.2
Cn1cnc([N+](=O)[O-])c1S(=O)(=O)Oc1ccc(Cl)cc1 | 15.4 | 93.5* | 68.2* | 47.5 | 103.0* | -17.5
CC1=C/C(=N\OS(=O)(=O)c2ccccc2)C(C(C)C)=CC1=O | 49.1 | 67.8 | 9.5 | 14.5 | 95.7* | 5.8
CCN(C(=O)c1cnc(N2CCN(c3ncccn3)CC2)c2ccccc12)c1cccc(Cl)c1 | 65.7* | 33.8 | 15.9 | 26.2 | 21.6 | 16.3
Cc1csc(NC(=O)Cc2coc3cc(C)c(C(C)C)cc23)n1 | -30.8 | 13.3 | -4.0 | 55.3* | 17.7 | 5.9
COc1cccc(N2CCN(C(=O)c3cc(C)oc3C)CC2)c1 | -14.7 | -30.7 | 2.0 | 4.6 | 12.4 | -14.3
COc1ccc(NC(=O)COC(=O)c2c3c(nc4ccccc24)CCCC3)cc1Cl | 64.7* | 15.8 | -11.5 | 53.4* | 26.1 | 28.6
CC(OC(=O)c1ccccc1Oc1ccccc1)C(=O)NC1CC1 (stereo unspecified) | 9.8 | -16.6 | 10.0 | 58.7* | 15.7 | -7.7
COc1ccccc1C(=O)NC(=O)COC(=O)CCOc1cc(C)ccc1C | -2.5 | -7.1 | 7.7 | 3.3 | 5.5 | -3.1
Cc1cn(-c2cc(C(=O)Nc3ccc(C)c(NC(=O)C(=O)c4c[nH]c5ccccc45)c3)cc(C(F)(F)F)c2)cn1 | 52.1*! | 25.4 | 11.8 | 12.7 | 28.7 | -0.6
CN(C)C(=O)CCc1ccc2c3c([nH]c2c1)[C@]1(C)[C@@H](C(=O)N2CCOCC2)C[C@H](CC(=O)NCCC2=CCCCC2)C(=O)N1CC3 | 5.7 | 6.3 | -16.4 | -13.6 | 4.9 | -0.1
COc1ccc(/C=N/NC(=O)c2cc(-c3ccc4c(c3)OCO4)n[nH]2)cc1OC | 52.4* | -63.1 | -10.4 | -28.1 | -10.4 | -17.0
O=C(CNC(=O)c1ccccc1)N/N=C/c1cc(Br)ccc1O | 28.3 | ? | 9.4 | 21.2 | 21.5 | -30.5
O=C(/C=C/c1ccccc1)Nc1nnc(-c2ccco2)o1 | -16.9 | 4.5 | 9.7 | 1.2 | -14.8 | 2.1
COc1ccc(-n2c(SCC(=O)Nc3ccc4c(c3)OCO4)nc3c(c2=O)SCC3)cc1 | -4.8 | -3.9 | 2.5 | -25.6 | 14.7 | 76.0*
CCc1c(C)nc2ccc(Br)cc2c1Cl | -18.1 | 6.0 | -12.5 | -30.9 | -80.7 | -3.0
Cc1cccc(C(=O)OCC(=O)c2ccc3c(c2)OCCO3)c1O | 13.5 | -108.7 | -58.7 | 54.5* | -295.5 | -18.0
CCC1(O)C(=O)OCc2c1cc1n(c2=O)Cc2cc3c(N)cccc3nc2-1 (stereo unspecified) | 72.1* | 12.4 | 71.8* | 72.0* | 68.5* | 72.9*
CS(=O)(=O)N(CC(=O)N1CCCCC1)c1sc2c(c1C#N)CCCC2 | -1.0 | 1.6 | 6.2 | -1.3 | 5.8 | 7.2
SMILES | TWEAK Fn14 block | Shn3 inh set2 | MITF TRPM1 inh | TROY signal inh | Peg3 promoter | EBV LMP1 NFkB
Cc1sc2ncnc(N3CCC(C(=O)N(C)CC(=O)Nc4ccccc4Br)CC3)c2c1C | 51.2* | 14.0 | -5.2 | 30.5 | 44.2 | 0.5
N#C/C(=C(/O)COC(=O)CCCNC(=O)c1ccc(Cl)cc1)c1nc2ccccc2[nH]1 | -56.0 | -8.8 | 2.8 | -5.3 | 0.1 | -7.5
COc1ccc(N2CCCn3c2nc2c3c(=O)n(CCc3ccccc3)c(=O)n2C)cc1 | 35.6 | 9.0 | 8.1 | 9.4 | 51.9* | -12.1
CC(C)=CCc1cc([C@@H]2CC(=O)c3ccc(O)c(CC=C(C)C)c3O2)ccc1O | 57.8* | 31.1 | 6.5 | 43.3 | 17.2 | -1.1
CC(C)C(NC(=O)OC(C)(C)C)C(=O)N1CCCC1C(=O)NC(Cc1ccccc1)C(N)=O (stereo unspecified) | -6.0 | -9.0 | 21.8 | -24.5 | 0.1 | 6.3
CCc1nc(N)c(C#N)c(-c2ccc(F)cc2)c1C | 6.3 | 3.4 | -6.3 | 0.9 | 2.6 | -0.4
CCOc1cnc(C(=O)NNC(=O)C(Br)C(C)C)o1 (stereo unspecified) | -15.2 | -3.3 | 0.3 | 2.8 | 15.1 | -4.5
CSc1nc2cc(Oc3cccc(Cl)c3Cl)c(Cl)cc2[nH]1 | 23.1 | 4.3 | 2.3 | 56.4* | 31.0 | 5.4
Cc1c(O)ccc2c(-c3ccccc3)cc(=O)oc12 | 43.6 | 5.6 | 1.6 | 45.4 | 14.6 | 2.3
CSc1ccccc1NC(=O)Cn1c([N+](=O)[O-])cnc1C | -1.6 | -66.7 | -6.6 | 5.0 | 5.7 | 1.1
COc1ccc2ccc(O)c(CN(C)CC(=O)Nc3ccccc3C(F)(F)F)c2c1 | 16.6 | -82.0 | 22.0 | 15.2 | 9.6 | -3.6
COc1cc(C(=S)N2CCCC2)cc(Cl)c1OCC(=O)Nc1ccc(C)cc1C | -26.2 | 19.0 | 4.2 | 7.9 | 7.0 | 6.3
CN(c1ccccc1)S(=O)(=O)c1cccc(C(=O)NCCc2ccc(O)c(O)c2)c1 | 39.2 | 31.3 | 34.6 | 56.1* | -10.8 | 5.5
OC(C1=CC(=Cc2ccncc2)c2ccccc21)c1ccncc1 (stereo unspecified) | 55.0* | 52.0 | 13.0 | 29.2 | -3.5 | 16.5
COC(=O)CC1c2ccccc2S(=O)(=O)N1Cc1ccccc1 (stereo unspecified) | -5.0 | 11.0 | -8.7 | -8.1 | -1.5 | -0.5
Cc1ccc2[nH]c(=O)c(CN(Cc3ccco3)S(=O)(=O)c3c(C)ccc4nsnc34)cc2c1 | 23.3 | 0.2 | 13.1 | -4.6 | 19.1 | 15.9
Cc1cc(OCC(=O)Nc2ccccn2)c2c(C)cc(=O)oc2c1 | -42.1 | -6.0 | -12.4 | -14.4 | -39.8 | 48.7*
CC(C)c1nnc(NC(=O)c2nc(S(=O)(=O)Cc3ccc(F)cc3)ncc2Cl)s1 | 99.2* | 98.4* | 75.2* | 29.5 | 106.1* | 85.2*
COc1ccccc1C(=O)NCCn1cc(SCC(=O)NCC2CCCO2)c2ccccc21 (stereo unspecified) | 9.5 | 0.8 | -1.7 | -0.3 | 8.4 | 15.6
CCN(c1ccc(OC)cc1)S(=O)(=O)N1CCCC(C(=O)NCc2cccc(C)c2)C1 (stereo unspecified) | 5.2 | -1.6 | 8.3 | -3.0 | 2.3 | 9.9
